Several values for one entry are separate records, joined by “and”; a condition that tells them apart may be missing. Equal values may be shown once. Compounds without any hit were thinned out: in the full panel of roughly 83,000, 20% have a hit.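 Growth was measured after 48 h exposure to one concentration of compound in 96-well plates. Values under 10 count as active.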 Activity calls are given as the source filed them.
System: HL-60(TB) leukemia
Assay: NCI-60 one-dose screen, 48 h (100 = growth as untreated, 0 = no growth, -100 = all killed)
Conditions: 10 µM unless noted

| SMILES | growth |
| --- | --- |
| C1CN(SSN2CCOCC2)CCO1 | 35.6% [100 µM] (inactive) |
| O=C1CNC(c2ccccc2)C(c2ccccc2)N1 (centres undefined) | 106% (inactive) |
| Cc1nc(Nc2ncc(C(=O)Nc3c(C)cccc3Cl)s2)cc(N2CCN(CCO)CC2)n1 | 107% (inactive) and 35.7% (inactive) |
| CC(=O)OC(OC(C)=O)C1CCCO1 (centres undefined) | 147% (inactive) |
| Nc1cccc(Nc2cc(S(=O)(=O)O)c(N)c3c2C(=O)c2ccccc2C3=O)c1 | 105% (inactive) |
| O=C1c2ccccc2C(=O)N1OCc1ccccc1 | 94.2% (inactive) |
| Cc1ccc2[nH]c(=O)cc(-n3nncc3Cn3c4ccccc4c4ccccc43)c2c1 | 107% (inactive) |
| ClCCn1c(CCl)nc2ccc(Cl)cc21 | -69% (active) |
| CC(C)C[C@H](NC(=O)[C@@H](Cc1ccccc1)n1ccc(Nc2ccccc2)cc1=O)B(O)O | -7.72% (active) |
| CC(C)N1CN2C(=S)NC3C2N(C1)C(=S)N3C (centres undefined) | 100% (inactive) |
| C=CCn1c(C)nc2cc(Nc3nc(Nc4ccc5nc(C)n(CC=C)c5c4)nc4ccccc34)ccc21 | 84% (inactive) |
| COc1ccc(-c2cnc(N)nc2-c2ccc(OC)cc2O)cc1 | 79% (inactive) |
| COc1cccc(-c2nn(-c3ccccc3)cc2-c2ccnc(NCCCNC(=O)Nc3ccc(Cl)c(Cl)c3)c2)c1 | 16.8% (inactive) |
| O=C1/C(=C/c2ccc(-c3ccc(Br)cc3)o2)SC(=S)N1CCc1ccc(O)cc1 | 44.3% (inactive) |
| NC1CCC(C(=O)O)CC1 (centres undefined) | 113% (inactive) and 110% (inactive) |
| C=C1CCC2C(C)(CO)C(O)CCC2(C)C1CC(NCc1ccccc1)C1=CCOC1=O (centres undefined) | 111% (inactive) |
| C/C(=N\NC(=O)c1ccncc1)c1ccccc1O | 5.87% (active) and 2.85% (active) |
| Cc1c(C(=O)NCCN2CCOCC2)cn2ncnc(Oc3ccc(NC(=O)Nc4ccc(Cl)c(C(F)(F)F)c4)cc3)c12 | -0.946% (active) |
| COc1ccc(-c2ccc(NNC(=O)c3ccc(F)cc3)nn2)cc1OC | 46.9% (inactive) |
| Cc1c(Cc2ccccc2)c(=O)oc2c(C)c(OCc3n[nH]c(=S)o3)ccc12 | 69.7% (inactive) |

| SMILES | growth |
| --- | --- |
| N#Cc1c(NC(=O)c2cccc(Br)c2)sc2c1CCCC2 | 62.4% (inactive) |
| O=C(Nc1ccc2ncnc(Nc3ccc(F)c(Cl)c3)c2c1)c1ccccc1 | 82.2% (inactive) |
| COc1cccc(C(=O)N(c2ccc(F)c(F)c2)C(C(=O)NC(C)(C)C)c2cc3c(C)cc(C)cc3nc2Cl)c1 (centres undefined) | 63.3% (inactive) |
| CC(C)N1C(=O)/C(=C2\SC(=S)N(C(C)C)C2=O)SC1=S | 100% (inactive) |
| C=CCCCOC1[C@H](OCc2ccccc2)C(OCc2ccccc2)C(OC)O[C@@H]1CNC(=O)c1cccc(I)c1 (some centres undefined) | 55.1% (inactive) |
| COc1cc(NC(=O)C#Cc2ccccc2)c(OC)cc1Cl | 42.7% (inactive) |
| Cc1nc2ccccc2c(/C=C/c2ccc(Cl)cc2)c1C(=O)/C=C/c1ccc(F)cc1 | -7.94% (active) |
| CC(=O)Nc1ccc(S(=O)(=O)Cl)cc1 | 103% (inactive) |
| COc1cc(-c2nccc3cc4c(cc23)OCO4)cc(OC)c1OC | 5.43% (active) and 9.65% (active) |
| CC(=O)Nc1nc(C)c(C(=O)NN)s1 | 117% (inactive) |
| CNC(=O)c1cc(Oc2ccc(NC(=O)Nc3ccc(Cl)c(C(F)(F)F)c3)cc2)ccn1 | -35.3% (active) and 23.3% (inactive) |
| CCN(CC)CCCC(C)Nc1cnc(C(=O)Nc2cc(F)cc3cccnc23)cn1 (centres undefined) | 85.5% (inactive) and 5.69% (active) |
| COc1cc([C@@H]2c3cc4c(cc3[C@H](O)[C@H]3COC[C@@H]23)OCO4)cc(OC)c1OC | 57.8% (inactive) |
| COc1ccc(-c2nnc3n(C)c(=O)c4ccccc4n23)cc1N | -22.8% (active) |
| COc1cc2c(c(OC)c1OC)CCC(c1cccc(C(=O)Nc3cccc(Cl)c3)c1)O2 (centres undefined) | 82.7% (inactive) |
| CCCCCCCSc1ncnc2[nH]ncc12 | 87.4% (inactive) |
| COc1cc(OCc2cccc(Br)c2C)cc(OC)c1C=O | 92.6% (inactive) |
| O=c1[nH]c(=S)[nH]c(=O)n1Cc1cccc2ccccc12 | 101% (inactive) |
| CC/C=C\C[C@H]1C/C=C2/C(=O)C=C[C@@H]2C/C=C\CCCC(=O)O1 | -27.2% (active) |

From PubChem BioAssay (NCI)
